Bioassay records deposited in PubChem by Broad Institute.
Sampled rows, rich in hits. Any-hit rate of the full collection: about 3.4%.
Vif inh – HIV Vif self-association inhibitors, primary screen, imaging, HEK293T, single point | inhibition, % at 7.49 µM | 340,000 compounds, 0.35% hits | HEK293T cells, Vif self-association by quenched fluorescence, 24 h; in the data active = inhibition above about 50%, passing the limit was not always enough; inconclusive = no clear call, values can overlap the other calls; inactive = below about 31%
esBAF inh – Bmi1 luciferase reporter increase in mESCs, primary screen, esBAF inhibitor project, mouse ES cells, Bmi1 luciferase knock-in, single point | AID 602393, 2012 | 350,000 compounds, 2% hits | reporter increase, % at 12.5 µM | 24 h; 100% = twice the neutral-well signal; in the data active = activation above about 40%; inconclusive = no clear call, values can overlap the other calls;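 note: a rise in the Bmi1 reporter signal indicates esBAF inhibition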
HSF-1 act – HSF-1 activators, primary screen, NIH3T3-HGL cells, MG132 stress, luminescence, single point. 300,000 compounds, 1.7% hits. AID 504408, 2011. activation, % at 9 µM. NIH3T3-HGL HSF-1 luciferase reporter, 8 h; 100% = twice DMSO control signal;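 active = mean replicate activation of at least 50% with a set share of replicates each reaching 50%; inconclusive = only one of those two conditions met; inactive = mean below 50% and too few replicates reaching it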
HSF1 inh – HSF1 inhibitors in luciferase reporter cells, primary screen, cell-based, NIH3T3, luminescence; NIH3T3-HGL HSE-luciferase, MG132-induced, luminescence 8 h; hits give low values; activity change, negative = inhibition, % at 7.5 µM (by protocol); 300,000 compounds, 0.77% hits;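 active = more than half of replicate wells show activity change below -50%, luminescence cut by over half; inconclusive = some wells, but at most half, below -50%; inactive = no replicate well below -50%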;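 note: luciferase reports HSF-1 transcriptional activity via heat shock element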
Large screens that a line does not name were inactive.

COc1cc(N2CCCC2)c(OC)cc1/C=C(/C#N)c1ccc(Br)cc1	none
CC(C)CCNC(=O)CN(C(=O)CCC(=O)Nc1nccs1)c1ccc2c(c1)OCCO2	HSF1 inh -61.7
CO[C@@H]1CN(C)C(=O)c2ccc(NC(=O)Nc3ccccc3Cl)cc2OC[C@@H](C)N(S(=O)(=O)CC(F)(F)F)C[C@H]1C	none (no result: Vif inh, HSF-1 act, HSF1 inh)
CCn1c(O)c(/C=C2\C=Nc3ccccc32)sc1=Nc1ccccc1	esBAF inh 67
Cc1[nH]c2ccccc2c1/C=C/c1nc2ccccc2c(=O)[nH]1	esBAF inh 45.8, HSF-1 act 80.2
COCCn1nnnc1CN1CCC(NC(=O)c2ccc(Br)cc2)CC1	none
Cc1noc(C)c1S(=O)(=O)N(C)C[C@H]1OCCCC[C@H](C)Oc2ccc(NC(=O)NC3CCCCC3)cc2C(=O)N([C@H](C)CO)C[C@@H]1C	none (no result: Vif inh, HSF-1 act, HSF1 inh)
CCOC(=O)C(=CNc1ccc(O)c(C(=O)OC)c1)C(=O)OCC	none
Cn1c(SCc2ccccc2F)nc2cccnc21	esBAF inh 43, HSF-1 act 63
COc1cccc2oc3cc(C#CC4(O)CCCCC4)ccc3c(=O)c12	none
COc1ccc2c(c1)Cc1sc(NC(=O)c3cccnc3)nc1-2	none (no result: esBAF inh)
O=C(O)c1ccc(NCc2cccnc2)cc1	esBAF inh 97.3 (no result: HSF-1 act, HSF1 inh)
C[C@H](CO)N1C[C@H](C)[C@@H](CN(C)Cc2cccc(C(=O)O)c2)Oc2ncc(-c3ccccc3F)cc2C1=O	none (no result: Vif inh, HSF-1 act, HSF1 inh)
CN1CCN(C(=O)C[C@H]2CC[C@@H]3[C@@H](COc4ccc(NC(=O)C5CCCCC5)cc4C(=O)N3C)O2)CC1	none (no result: Vif inh, HSF-1 act, HSF1 inh)
Cc1ccc(/C(N)=N/OC(=O)CSc2ccccc2)cc1	HSF-1 act 62 (no result: esBAF inh)
N#CCSc1ccc2nc(-c3ccccc3)cn2n1	esBAF inh 51
Cc1ccc(-c2nc(C#N)c(NCCc3ccccn3)o2)cc1	esBAF inh 52.2
COC(=O)C(C)N1C(=O)S/C(=C\c2ccc(-c3ccc(C(=O)O)cc3C)o2)C1=O (stereo unspecified)	esBAF inh 71
CC1(C)CC(=O)C=C(NC2=CC3OC(c4ccccc4)OCC3OC2=O)C1 (stereo unspecified)	HSF-1 act 116.5 (no result: esBAF inh)
Cc1ccnc(N/C=C/C(=O)c2ccc(Br)cc2)c1	HSF-1 act inconclusive
COc1ccc(C(=O)O/N=C(\N)c2ccccc2)cc1	none
CC(C)NC(=O)N(C)C[C@H]1OCCCC[C@H](C)Oc2ccc(NS(=O)(=O)c3ccccc3)cc2C(=O)N([C@@H](C)CO)C[C@@H]1C	none (no result: Vif inh, HSF-1 act, HSF1 inh)
CC#CC[N+](C)(C)CCCCCCCCCCCC	HSF-1 act 88.5 (no result: esBAF inh)
Cc1ccc2cc3cc(C(=O)N4CCCCC4C)oc3nc2c1 (stereo unspecified)	esBAF inh 50
COc1cnn(-c2cc(Oc3ccc(C)cc3)ncn2)c(=O)c1Cl	HSF-1 act 95
O=C1c2ccccc2C(Nc2ccccc2)N1c1ccc(Cl)cn1 (stereo unspecified)	none (no result: Vif inh, HSF-1 act, HSF1 inh)
CCCC(=O)Nc1ccc2c(c1)OC[C@@H](C)N(C(=O)c1cnccn1)C[C@H](C)[C@H](OC)CN(C)C2=O	none (no result: Vif inh, HSF-1 act, HSF1 inh)
C[C@@H]1CN([C@H](C)CO)C(=O)Cc2cc(NS(C)(=O)=O)ccc2O[C@H]1CN(C)S(=O)(=O)c1cccs1	none (no result: Vif inh, HSF-1 act, HSF1 inh)
O=C(Oc1oc(-c2ccco2)nc1C=Nc1ccccc1)c1ccoc1	HSF1 inh -81 (no result: Vif inh)
Cc1cc(C)nc(Nc2ccc(C)c([N+](=O)[O-])c2)n1	esBAF inh 49
C[C@H]1CN([C@@H](C)CO)C(=O)c2cc(NC(=O)C3CC3)ccc2O[C@H]1CN(C)C(=O)Nc1ccccc1	none (no result: Vif inh, HSF-1 act, HSF1 inh)
COc1ccc(-c2coc3cc(OC(C)=O)ccc3c2=S)cc1	esBAF inh 66.2 (no result: HSF-1 act, HSF1 inh)
O=C(c1ccco1)N1CCN(c2nc3ccsc3c(=O)s2)CC1	none
Cc1nc(N)sc1-c1csc(N(C)c2ccc(O)cc2)n1	esBAF inh 43
CSCCC(NC(=O)c1ccco1)C(=O)NC1CCC(C)CC1 (stereo unspecified)	esBAF inh 62 (no result: HSF-1 act, HSF1 inh)
CC(C)(CO)NC(=O)CCCOc1ccc(Cl)cc1Cl	esBAF inh 47.9
Cc1ccc(NC(=S)NC2CC3CCC(C2)N3Cc2ccco2)cc1C (stereo unspecified)	HSF1 inh -84
CCCC#Cc1cnc2c(c1)C(=O)N([C@@H](C)CO)C[C@H](C)[C@@H](CN(C)C(=O)CN1CCOCC1)O2	none (no result: Vif inh, HSF-1 act, HSF1 inh)
COc1cccc(NC(=O)COC(=O)c2sccc2C)c1	esBAF inh 50 (no result: HSF-1 act, HSF1 inh)
CC(C)(C)c1ccc(OCCn2ccccc2=O)cc1	esBAF inh 60, HSF-1 act inconclusive
O=C(NCc1ccc2c(c1)OCO2)c1ccccc1Cl	none
CC1CCN(c2ccc(NC(=S)NC(=O)c3ccco3)cc2)CC1	esBAF inh 46, HSF-1 act 61
CC1(C)CC(=O)/C(=C\c2cccc([N+](=O)[O-])c2)C(C)(C)N1	HSF-1 act 75.8 (no result: esBAF inh)
Cc1cc(C(=O)COC(=O)c2ccc(O)cc2)c(C)n1CC(F)(F)F	esBAF inh 95 (no result: HSF-1 act, HSF1 inh)
CC(C)(C)n1ncc2c(=O)n(CC(=O)c3ccc(Cl)cc3)cnc21	esBAF inh 74, HSF-1 act inconclusive
CCCCOc1ccc(N2C(=O)CC(N(O)c3ccccc3)C2=O)cc1 (stereo unspecified)	HSF-1 act 107.0
O=c1[nH]nc(-c2ccc(NCCO)c([N+](=O)[O-])c2)c2ccccc12	Vif inh 55.7
Cc1cc(C)cc(NC(=O)c2ccc3c(c2)CCN3S(C)(=O)=O)c1	none
CCOC(=O)c1sc2ccccc2c1OC(=O)c1ccccc1OC	none
Cn1cc(CN2CCc3c([nH]c4ccccc34)C2C(C)(C)C)cn1 (stereo unspecified)	Vif inh 86 (no result: esBAF inh)
CN(CC(=O)Nc1ccccc1Br)C(=O)c1cccn1C	HSF1 inh -67
COc1cc(Cl)ccc1OCc1cc(C(=O)N(C)CC2CCCCO2)no1 (stereo unspecified)	esBAF inh 69.7
CC(C)(C)NC(=O)C(c1ccncc1)N(C(=O)Cn1nnc(-c2ccc(F)cc2)n1)c1ccccc1F (stereo unspecified)	Vif inh 60.5 (no result: esBAF inh)
C[C@@H]1CCCCO[C@H](CN(C)C(=O)C2CCCCC2)[C@H](C)CN([C@H](C)CO)C(=O)c2cc(NS(C)(=O)=O)ccc2O1	none (no result: Vif inh, HSF-1 act, HSF1 inh)
Cc1ccnc(NC(=O)Cc2ccc(-c3ccccc3)cc2)c1	HSF-1 act 78 (no result: esBAF inh)
O=c1c2ccccc2nc(N/N=C/c2ccc(O)cc2)n1O	esBAF inh 47
CC(C)c1ccc(NC(=O)C2CC3CCC2C3)cc1 (stereo unspecified)	esBAF inh 57
CCOCCOC(=O)c1ccc(-n2cncn2)nc1	HSF1 inh -85.9
CC(=O)NC[C@H]1[C@@H](c2ccc(-c3cccnc3)cc2)[C@H](CO)N1C(=O)C1CCC1	none (no result: Vif inh, HSF-1 act, HSF1 inh)
C[C@H](CO)N1C[C@H](C)[C@H](CN(C)S(=O)(=O)c2ccccc2)Oc2ccc(NC(=O)Nc3ccc(C(F)(F)F)cc3)cc2C1=O	none (no result: Vif inh, HSF-1 act, HSF1 inh)
O/N=C(/CCc1ccccc1)c1ccc2c(c1)OCCO2	esBAF inh 46, HSF-1 act 55
CS/C(N)=N/N=C/c1cc(C)ccc1O	HSF-1 act 140 (no result: esBAF inh)
COc1ccc(S(=O)(=O)N(C)C[C@@H]2Oc3c(NC(=O)C4CC4)cccc3C(=O)N([C@@H](C)CO)C[C@@H]2C)cc1	none (no result: Vif inh, HSF-1 act, HSF1 inh)
C[C@@H]1CN([C@@H](C)CO)C(=O)CCCn2cc(nn2)CO[C@@H]1CN(C)S(=O)(=O)c1ccccc1	none (no result: Vif inh, HSF-1 act, HSF1 inh)
CC(C)n1cc(/C=N/Nc2ccc(Cl)c(C(=O)O)c2)c2ccccc21	none
